This is a sample that favours compounds with a hit; in the whole collection about 9.2% have one here.
SMN2 splice up: increases expression of the SMN2 splice variant. AID 1458. 210,000 tested, 2.8% active. Potency, µM (doses to about 46.1 µM), without a hit: top-dose activity change, positive = activation, actives largely listed as activators. HEK293 SMN2-luciferase splicing reporter, luminescence, 30-36 h; also: % of control where 0% means no effect; nearly all actives have a fitted effect of over 55% in size
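HEK293 cells carry an SMN2 minigene-luciferase reporter in which exon 7 inclusion puts luciferase in frame. Cells were seeded at 2000 cells/well, attached for 10-12 hours, then exposed to compounds for 30-36 hours at 37C before ONE-Glo luminescence.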
Rab9 promoter act: activators of Rab9 promoter | 320,000 tested, 2.8% active | Potency, µM (doses to about 9.22 µM), for the others: top-dose activation, negative = inhibition, hits mostly activators | Huh7 Rab9 promoter-luciferase reporter, luminescence, 24 h; also: % of control where 0% means no effect; nearly all actives have a fitted effect of over 60% in size
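Promoter activation is measured as luciferase luminescence in Huh7 cells stably transfected with a Rab9 promoter–luciferase construct, following 24 h compound exposure at 37 °C and 10 min reagent incubation at ambient temperature.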
ELG1 genotoxic: induces genotoxicity in HEK293T cells with luciferase-tagged ELG1. HEK293T ELG1-luciferase reporter, luminescence, 16 h. Potency, µM (doses to about 46 µM), for the others: at the highest dose activity change, positive = activation, most hits filed as activators. 330,000 tested, 1.3% active; also: % of control where 0% means no effect; nearly all actives have a fitted effect of over 60% in size
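Screening used a luciferase reporter fused to human ELG1 in HEK293T cells. Luminescence was read on a CCD plate imager after 16 hr exposure and 30 min ONE-Glo incubation.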
NPC1 promoter act: activators of NPC1 promoter; Huh7 NPC1 promoter luciferase reporter, 24 h; Potency, µM (top dose mostly 9.22 µM), inactives show at the top dose activation, most hits filed as activators; 320,000 tested, 2.4% active; AID 485313; also: % of control where 0% means no effect; nearly all actives have a fitted effect of over 60% in size
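Readout is luciferase luminescence, reflecting NPC1 promoter activation in stably transfected Huh7 cells after 24 h compound exposure at 37 °C in reduced-serum medium with 10% FBS.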
ELG1 DNA repair: blocks ELG1-dependent DNA repair in HEK293T cells | HEK293T ELG1-luciferase reporter, luminescence, 16 h; DNA damage induced by 5-fluorouridine | Potency, µM (titrated, usually from 46.1 µM), for inactives: at the top dose activity change, negative = inhibition, most hits filed as inhibitors | 330,000 tested, 2.3% active; also: % is scaled to controls: 0 for no effect and ±100 for the full control effect; nearly all actives have a fitted effect of over 55% in size
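DMSO vehicle served as the neutral condition. Each well held 2,000 cells given 5-fluorouridine plus compound; after 16 hr at 37 °C/5% CO2, ONE-Glo was added and luciferase measured 30 min later.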
FLuc modulator: counter-screen for miR-21 project: firefly luciferase inhibitors or activators | AID 588342 | purified FLuc, Km substrates, luminescence inhibition | 360,000 tested, 6.9% active | Potency, µM (doses to about 57.5 µM), for inactives: top-dose activity change, negative = inhibition, usual class: inhibitors | P08659;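 also: plate controls were vehicle for no effect and reference inhibitor for full effect; nearly all actives have a fitted effect of over 55% in size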
Target sequence (P08659 whole entry, looked up): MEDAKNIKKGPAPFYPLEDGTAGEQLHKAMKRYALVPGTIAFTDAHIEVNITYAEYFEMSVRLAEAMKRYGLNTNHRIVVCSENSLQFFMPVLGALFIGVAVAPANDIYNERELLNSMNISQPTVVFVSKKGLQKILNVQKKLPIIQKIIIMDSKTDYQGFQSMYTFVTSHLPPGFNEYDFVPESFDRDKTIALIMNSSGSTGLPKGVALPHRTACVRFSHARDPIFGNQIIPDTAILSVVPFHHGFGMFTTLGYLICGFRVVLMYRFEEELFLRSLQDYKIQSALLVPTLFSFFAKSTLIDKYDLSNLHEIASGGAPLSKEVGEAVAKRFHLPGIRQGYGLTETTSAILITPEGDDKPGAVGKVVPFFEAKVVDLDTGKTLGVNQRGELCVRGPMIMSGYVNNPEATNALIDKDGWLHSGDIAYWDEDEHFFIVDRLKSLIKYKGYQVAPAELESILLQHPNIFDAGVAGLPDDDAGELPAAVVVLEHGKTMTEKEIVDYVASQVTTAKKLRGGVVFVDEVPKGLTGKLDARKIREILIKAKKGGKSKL
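Purified P. pyralis luciferase, 10 nM final, with Km-level 10 uM D-luciferin and 10 uM ATP in 50 mM Tris acetate pH 7.5, 10 mM Mg acetate, 0.01% Tween-20, 0.05% BSA; 6-point qHTS titration about 60 µM downward; luminescence read.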
The depositor's hits bear a star; ? = inconclusive; · = no result given; [ ] = remark or other dose. Calls follow the shape of the dose curve; as a rule, active = well fitted curve in the direction sought with a large enough effect; inconclusive = small, poorly fitted or top-dose-only effect, or another doubt; inactive = no such curve, though single readings can be large; an effect the other way counts as inactive or inconclusive. Potency is read from the fitted curve at half-maximal effect.

SMILES | SMN2 splice up | Rab9 promoter act | ELG1 genotoxic | NPC1 promoter act | ELG1 DNA repair | FLuc modulator
Cc1ccc(OCC(=O)c2cc(C)n(C)c2C)c([N+](=O)[O-])n1 | ? | ? | ? | 14% | ? | ?
O=C(Nc1ccccn1)c1nc(-c2ccccc2)n(-c2ccccc2)n1 | 8% | 0% | 0% | -2% | ? | 3%
CC1CN(S(=O)(=O)c2cc(C(=O)N(CCc3ccccc3)Cc3ccccc3)ccc2Cl)CC(C)O1 (stereo not given) | · | -4% | -11% | -2% | 23µM* | 2%
COc1cc(/C=C2/C(=O)NN(c3ccccc3)C2=O)cc(Br)c1O | · | -2% | 10% | -4% | 5% | 17µM*
O=C(N/N=C/c1cccc([N+](=O)[O-])c1)c1ccc(Br)cc1 | · | 1% | 0% | -9% | 3% | -1%
O=[N+]([O-])c1cc(-c2nc(-c3ccccc3)no2)ccc1N1CCCCC1 | · | · | · | · | · | -1%
C=CCn1c(SCCN2CCCC2)nc2c([nH]c3ccccc32)c1=O | -2% | 0% | 0% | 1% | -25% | 6%
COC(=O)c1c(N2C(=O)CC(Sc3ccccc3C(=O)O)C2=O)sc2c1CCCC2 (stereo not given) | 12% | 0% | 2% | -3% | 2% | -20%
CC(C)[C@H](NC(=O)[C@@H]1Cc2ccccc2CN1C(=O)OC(C)(C)C)C(=O)NCC1CCCO1 (stereo not given in full) | · | -4% | 3% | -5% | 1% | 0%
O=C(CCCN1C(=O)/C(=C\c2ccccc2)SC1=S)Nc1ccc(C(=O)O)cc1 | · | -4% | -2% | -6% | -14% | 17µM*
CC(=O)Nc1c(C)nn(-c2ccccc2)c1N1CCC(C(=O)NCc2ccc(F)cc2)CC1 | · | · | · | · | · | 2%
O=C(Nc1ccc(OC(F)F)c(Cl)c1)c1ccccn1 | 11µM* | 0.63µM* | 2.3µM* | 1µM* | ? | 3.4µM*
Cc1ccc(/C=N\NC(=O)c2csnn2)cc1 | -3% | 2.5µM* | ? | 3.5µM* | ? | 3.8µM*
O=C(NCC(O)c1ccccc1)c1cccs1 (stereo not given) | · | ? | ? | 2.5µM* | ? | 17µM*
Cn1c(-c2ccc(F)cc2)cnc1SCC(=O)Nc1ccccc1N1CCOCC1 | 13µM* | 1.3µM* | 1.8µM* | 1.6µM* | ? | 0.95µM*
Cc1ccc(-n2ncc3c(N4CCCCC4)ncnc32)cc1Cl | · | · | · | · | · | 0.13µM*
c1ccc(-c2noc(-c3ccc4ccccc4c3)n2)nc1 | 0.5µM* | -22% | ? | -25% | ? | 0.067µM*
O=C(N/N=C\c1ccc([N+](=O)[O-])o1)c1cncc(Br)c1 | · | -8% | -8% | 2% | 16µM* | 2%
COc1ccccc1NC(=O)c1ccc(COc2ccc3c(c2)CCC3)cc1 | 11µM* | 24% | 7% | 21% | ? | -2%
C=CCn1cccc(C(=O)Nc2ccc(SC)cc2)c1=O | · | 4µM* | 7% | ? | ? | 12µM*
CC(=O)Nc1ccc(C(=O)OCc2ccc(Br)cc2)cc1 | -8% | -1% | 5% | 2% | 12% | -16%
Cc1ccc(S(=O)(=O)Cc2ccc(C(=O)N3CCN(c4ccccn4)CC3)o2)cc1 | 6% | -2% | -11% | -1% | ? | 0%
O=C(O)c1cccc(Nc2ccnc(Nc3cccc(C(=O)O)c3)n2)c1 | · | ? | ? | ? | 23% | 6µM*
CCN(CC)c1ccc(/C=N/NC(=O)c2ccc([N+](=O)[O-])cc2)cc1 | · | 3% | 6% | -3% | -8% | 8%
COc1ccccc1CC(=O)Nc1nc(-c2ccc(F)c(F)c2)cs1 | · | 12% | -14% | 5% | 15% | 15µM*
O=C(Nc1ccc2[nH]ccc2c1)c1ccc(F)cc1 | · | 0.5µM* | ? | 0.4µM* | ? | 1.5µM*

Compound activity as filed in PubChem.
